Assay [1] in a line: AP1 Signaling Pathway (AID 357; active means well fitted curve in either direction with a large enough effect, not every such curve was filed as active;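 further: ME-180 reporter cells stimulated with EGF at its EC50 level; on the % scale 0 is the no-effect control and ±100 the full control effect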). The method in brief:
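Modulation of EGF-driven AP-1 transcription was assessed with a beta-lactamase reporter in ME-180 cells. Compound and EC50 EGF were co-incubated 5 hours at 37 °C before 2.5-hour CCF4 loading at room temperature and dual-emission reading.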

Assay [2] is described as follows: NFAT Signaling Pathway (AID 444; active means well fitted curve in either direction with a large enough effect, not every such curve was filed as active;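 further: carbachol stimulus at about its EC50 of 1 µM final; on the % scale 0 is the no-effect control and ±100 the full control effect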). To be noted: Jurkat NFAT-bla M1, carbachol, beta-lactamase ratio, 5 h; at 17.2 µM (top of the series) unless noted. The method in brief:
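Jurkat cells with NFAT-driven β-lactamase reporter and co-expressed M1 receptor, stimulated with carbachol (final 1 uM, ~EC50), compound titration, 5 h at 37 °C. CCF4 loaded 1 h at RT; 460/530 nm ratio gave %activity and AC50.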

Assay [3] is described as follows: Stat Signaling Pathway (AID 446; active means well fitted curve in either direction with a large enough effect, not every such curve was filed as active;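 further: ME-180 cervical cancer cells given 40 pM IL-6 alongside compound; SIE-controlled beta-lactamase reporter measured as 460/530 nm FRET emission ratio; on the % scale 0 is the no-effect control and ±100 the full control effect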). The method in brief: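 Overnight-plated ME-180 cells bearing a STAT Inducible Element beta-lactamase reporter; 5 h co-exposure to compound and 40 pM IL-6; values normalized to 300 pM IL-6 and 125 nM JAK inhibitor controls.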
The target in assay [4] is Glucocorticoid receptor (Homo sapiens) (UniProt P04150). The assay can be described thus: GR-GFP Redistribution (AID 450;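 active means compounds whose dose series gives a full or clear partial fitted curve of increased nuclear translocation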; further: potency means the concentration at half of the fitted maximal effect). As to conditions: U2OS GR-GFP nuclear translocation, laser cytometry, 2 h.
For assay [5] the target is unchanged. The assay is described as follows: GR-EFC Redistribution (AID 451; calls by dose curve; further: potency means the concentration at half of the fitted maximal effect). To be noted: CHO-K1 GR-EFC translocation, beta-gal luminescence, 2 h. The gist of the method: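 CHO-K1 cells expressing nuclear EA and GR-ED fragments of b-gal; compounds titrated up to 46 uM final, 2 h at 37 C. GR nuclear translocation read as complemented b-gal luminescence after 1 h RT detection.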

The target of assay [6] is Mitogen-activated protein kinase 10 (Mus musculus) (UniProt Q61831). The assay can be described thus: JNK3 AlphaScreen Assay (AID 530; active means well fitted curve in either direction with a large enough effect, not every such curve was filed as active;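 further: kinase came from lysate of stimulated human HepG2 cells; signal reports phosphorylation of biotinylated GST-cJun 1-79 at Ser73 with 10 µM ATP; on the % scale 0 is the no-effect control and ±100 the full control effect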). The method in brief:
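Activity was read by AlphaScreen after JNK3-containing HepG2 lysate (cytokine pre-activated) phosphorylated biotinylated GST-cJun with 10 uM ATP at room temperature. Phospho-Ser73 cJun antibody with Protein-A acceptor beads provided detection.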

The target in assay [7] is 3',5'-cyclic-AMP phosphodiesterase 4B (Homo sapiens) (UniProt Q07343). The assay can be described thus: qHTS Assay for Inhibitors of PDE-IV (AID 607; active means well fitted activation curve with a large enough effect in the main read-out, with a control signal flat, not every such curve was filed as active; further: % of control where 0% means no effect). The method in brief: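 Live HEK293 cells with a modified cyclic nucleotide-gated (CNG) channel report intracellular cAMP via membrane-potential dye fluorescence (ex 535/em 590 nm). Endogenous PDE-IV was targeted. Compounds were tested at up to 22.9 uM final; RO 20-1724 100 uM served as control.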
Background: qHTS replaces the single test concentration by a dilution series.

Assay [8] in a line: qHTS Assay for Lipid Storage Modulators (AID 1519; calls by dose curve). To be noted: Drosophila S3 cells, BODIPY lipid droplet/cell ratio, laser cytometry, cells loaded with oleic acid; for activity change, negative = inhibition: at 25.7 µM (top of the series). The gist of the method:
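Cells seeded at 5,000 per well were treated with compounds over a concentration series and loaded with oleic acid (400 uM, as added). Lipid droplet fluorescence (488 nm excitation, 500-530 nm channel) was read by laser-scanning cytometry and normalized to 20 uM Triacsin C.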

Assay [9] has as its target ATP-dependent 6-phosphofructokinase (Trypanosoma brucei brucei) (UniProt O15648). The assay is described as follows: qHTS Assay to Find Inhibitors of T. brucei phosphofructokinase: hit validation (AID 492961). The gist of the method: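 Compounds titrated; %activity normalized to 0x and 1x enzyme controls, curve-fitted. Readout: ADP-Glo luminescence after 45 min room-temperature reaction of 1.25 nM PFK, 0.1 mM ATP, 0.5 mM F6P, pH 8.0.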

Assay [10] addresses Ubiquitin carboxyl-terminal hydrolase 1 (Homo sapiens) (UniProt O94782). The assay can be described thus: Inhibitors of USP1/UAF1: Pilot qHTS (AID 504865).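 Further: rhodamine fluorescence freed from ubiquitin-rhodamine substrate followed over time; top concentration of the series differs between compounds; on the % scale 0 is the no-effect control and ±100 the full control effect; nearly all actives have a fitted effect of over 35% in size.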 The method in brief:
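USP1/UAF1 complex at 1 nM preincubated 15 min at room temperature with compound, then Ub-Rho substrate added at 150 nM final. Fluorescence (480/540 nm) read kinetically in 50 mM HEPES pH 7.8, 0.5 mM EDTA, 1 mM TCEP, 0.1 mg/ml BSA, 0.01% Tween-20.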

In assay [11] the target is Luciferin 4-monooxygenase (Photinus pyralis) (UniProt P08659). The assay can be described thus: Biochemical firefly luciferase enzyme assay for NPC (AID 624030).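 Further: purified P. pyralis luciferase at 10 nM with luciferin and ATP substrate; 0% = DMSO and -100% = full luciferase inhibition by PTC124 control; nearly all actives have a fitted effect of over 70% in size.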 The method in brief: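 Purified P. pyralis luciferase at 10 nM in 50 mM Tris Acetate (final), luminescence read within 5 minutes of enzyme addition to compounds. Activity normalised to PTC124 versus DMSO; concentration-response curves classed by r2, magnitude and activity.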

A short description of assay [12]: qHTS profiling for inhibitors of Plasmodium falciparum proliferation (AID 504749).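 Further: 0% = DMSO vehicle and full inhibition = artemisinin control; nearly all actives have a fitted effect of over 60% in size.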 As to conditions: P. falciparum in erythrocytes, SYBR Green DNA, 72 h, at 12.8 µM (top of the series). The method in brief:
(§1)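 Each compound contacts P. falciparum-infected red blood cells for 72 h at 37 C; lysis buffer (Tris, EDTA, saponin, Triton X, SYBR Green I) is added and fluorescence measured next morning; values normalized to controls.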

The next assay has as its system C2A. The description is as above. To be noted: P. falciparum in erythrocytes, SYBR Green DNA, 72 h; series mostly up to 12.8 µM. The method in brief:
as §1

The next assay deals with CP191. The assay is described as above. As to conditions: P. falciparum in erythrocytes, SYBR Green DNA, 72 h; series mostly up to 12.8 µM. The method in brief: as §1
Another assay concerns CP238. The description is as above. As to conditions: P. falciparum in erythrocytes, SYBR Green DNA, 72 h; series mostly up to 12.8 µM. The method in brief: as §1
The next assay concerns CP256. The description is as above. To be noted: P. falciparum in erythrocytes, SYBR Green DNA, 72 h; series mostly up to 12.8 µM. The gist of the method:
as §1

The next assay relates to FAB9. Described as above. As to conditions: P. falciparum in erythrocytes, SYBR Green DNA, 72 h; series mostly up to 12.8 µM. The gist of the method:
as §1

The next assay relates to JCK. Described as above. To be noted: P. falciparum in erythrocytes, SYBR Green DNA, 72 h; series mostly up to 12.8 µM. The gist of the method: as §1
A further assay has as its system SC27B. The description is as above. As to conditions: P. falciparum in erythrocytes, SYBR Green DNA, 72 h; series mostly up to 12.8 µM. The gist of the method: as §1
Assay [13] deals with Cytochrome P450 1A2 (Homo sapiens) (UniProt P05177). The assay is described as follows: p450-cyp1a2 (AID 410; calls by dose curve;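 further: -100% = full effect of reference inhibitor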). The method in brief:
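Luminescent demethylation readout: Luciferin-ME (100uM, equal to Km) turned over by 20nM CYP1A2 for 60 min at room temperature after NADPH regeneration addition, following 10 min compound preincubation. Normalization used 57 uM furafylline as full inhibition.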

Where [14] appears, read: measured here: cell count channel max response.
The mark [15] stands for this setting: measured here: lipid channel max response.

Results filed as inconclusive are left out. Activity calls are given as the source filed them. Unless noted, the call rests on the fitted dose curve; in most records, active means well fitted curve in the direction sought with a large enough effect; inconclusive means small, poorly fitted or top-dose-only effect, or another doubt; inactive means no such curve, though single readings can be large; an effect the other way counts as inactive or inconclusive.

Chain of Luciferin 4-monooxygenase (Photinus pyralis) (P08659 whole entry, looked up): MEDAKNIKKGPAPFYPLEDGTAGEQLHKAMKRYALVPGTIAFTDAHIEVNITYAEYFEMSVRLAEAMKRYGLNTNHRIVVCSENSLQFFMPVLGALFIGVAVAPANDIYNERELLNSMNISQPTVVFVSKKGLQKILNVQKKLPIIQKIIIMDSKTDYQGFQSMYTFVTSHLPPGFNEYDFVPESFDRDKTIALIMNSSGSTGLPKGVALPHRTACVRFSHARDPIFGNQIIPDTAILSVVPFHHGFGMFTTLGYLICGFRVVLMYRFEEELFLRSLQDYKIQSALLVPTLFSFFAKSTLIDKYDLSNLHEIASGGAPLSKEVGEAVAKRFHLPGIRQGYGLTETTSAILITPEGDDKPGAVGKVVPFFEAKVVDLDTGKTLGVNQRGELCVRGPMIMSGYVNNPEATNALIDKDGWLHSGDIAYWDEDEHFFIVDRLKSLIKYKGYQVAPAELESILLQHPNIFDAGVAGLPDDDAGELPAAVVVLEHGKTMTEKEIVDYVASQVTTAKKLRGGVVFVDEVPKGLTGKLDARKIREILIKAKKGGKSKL
Chain of 3',5'-cyclic-AMP phosphodiesterase 4B (Homo sapiens) (Q07343 whole entry, looked up): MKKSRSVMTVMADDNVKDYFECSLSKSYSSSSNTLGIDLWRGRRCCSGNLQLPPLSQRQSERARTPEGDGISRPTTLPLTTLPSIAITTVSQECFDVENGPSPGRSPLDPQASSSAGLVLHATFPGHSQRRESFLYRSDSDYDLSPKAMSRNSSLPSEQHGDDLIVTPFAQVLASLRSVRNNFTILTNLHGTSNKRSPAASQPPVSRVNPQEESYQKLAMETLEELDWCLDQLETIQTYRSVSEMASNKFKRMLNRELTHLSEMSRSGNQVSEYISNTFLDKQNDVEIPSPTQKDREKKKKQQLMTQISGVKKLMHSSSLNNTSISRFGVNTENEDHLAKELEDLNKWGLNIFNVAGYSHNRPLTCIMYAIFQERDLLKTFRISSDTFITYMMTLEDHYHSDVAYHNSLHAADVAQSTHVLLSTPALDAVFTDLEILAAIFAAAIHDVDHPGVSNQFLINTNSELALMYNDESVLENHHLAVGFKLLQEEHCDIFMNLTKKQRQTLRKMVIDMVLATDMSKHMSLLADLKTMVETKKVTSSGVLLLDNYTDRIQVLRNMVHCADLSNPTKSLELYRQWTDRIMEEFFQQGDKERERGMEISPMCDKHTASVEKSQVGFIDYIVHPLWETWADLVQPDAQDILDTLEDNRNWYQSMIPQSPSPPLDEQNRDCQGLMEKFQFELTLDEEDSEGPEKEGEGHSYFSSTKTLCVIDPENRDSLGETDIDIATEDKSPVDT
Chain of Ubiquitin carboxyl-terminal hydrolase 1 (Homo sapiens) (O94782 whole entry, looked up): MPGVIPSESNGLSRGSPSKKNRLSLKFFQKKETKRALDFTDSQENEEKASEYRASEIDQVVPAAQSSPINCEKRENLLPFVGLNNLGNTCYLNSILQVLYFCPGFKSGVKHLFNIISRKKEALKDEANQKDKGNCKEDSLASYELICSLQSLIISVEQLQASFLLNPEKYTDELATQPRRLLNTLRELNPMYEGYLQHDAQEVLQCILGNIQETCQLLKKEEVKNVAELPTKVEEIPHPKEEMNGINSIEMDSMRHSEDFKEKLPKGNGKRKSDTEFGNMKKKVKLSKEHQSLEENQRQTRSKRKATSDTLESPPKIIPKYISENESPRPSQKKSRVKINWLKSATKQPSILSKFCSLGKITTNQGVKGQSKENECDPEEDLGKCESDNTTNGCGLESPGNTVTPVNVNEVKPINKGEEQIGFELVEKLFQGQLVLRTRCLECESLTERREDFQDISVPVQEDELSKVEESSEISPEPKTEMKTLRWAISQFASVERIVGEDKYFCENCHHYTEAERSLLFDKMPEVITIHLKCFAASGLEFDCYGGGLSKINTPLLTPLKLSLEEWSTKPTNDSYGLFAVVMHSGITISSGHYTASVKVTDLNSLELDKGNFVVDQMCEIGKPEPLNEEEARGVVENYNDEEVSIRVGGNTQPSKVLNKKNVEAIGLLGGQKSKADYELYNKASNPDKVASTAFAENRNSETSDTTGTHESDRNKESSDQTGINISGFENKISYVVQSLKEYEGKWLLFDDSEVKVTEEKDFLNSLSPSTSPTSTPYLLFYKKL
Chain of Glucocorticoid receptor (Homo sapiens) (P04150 whole entry, looked up, the tested form may be a part): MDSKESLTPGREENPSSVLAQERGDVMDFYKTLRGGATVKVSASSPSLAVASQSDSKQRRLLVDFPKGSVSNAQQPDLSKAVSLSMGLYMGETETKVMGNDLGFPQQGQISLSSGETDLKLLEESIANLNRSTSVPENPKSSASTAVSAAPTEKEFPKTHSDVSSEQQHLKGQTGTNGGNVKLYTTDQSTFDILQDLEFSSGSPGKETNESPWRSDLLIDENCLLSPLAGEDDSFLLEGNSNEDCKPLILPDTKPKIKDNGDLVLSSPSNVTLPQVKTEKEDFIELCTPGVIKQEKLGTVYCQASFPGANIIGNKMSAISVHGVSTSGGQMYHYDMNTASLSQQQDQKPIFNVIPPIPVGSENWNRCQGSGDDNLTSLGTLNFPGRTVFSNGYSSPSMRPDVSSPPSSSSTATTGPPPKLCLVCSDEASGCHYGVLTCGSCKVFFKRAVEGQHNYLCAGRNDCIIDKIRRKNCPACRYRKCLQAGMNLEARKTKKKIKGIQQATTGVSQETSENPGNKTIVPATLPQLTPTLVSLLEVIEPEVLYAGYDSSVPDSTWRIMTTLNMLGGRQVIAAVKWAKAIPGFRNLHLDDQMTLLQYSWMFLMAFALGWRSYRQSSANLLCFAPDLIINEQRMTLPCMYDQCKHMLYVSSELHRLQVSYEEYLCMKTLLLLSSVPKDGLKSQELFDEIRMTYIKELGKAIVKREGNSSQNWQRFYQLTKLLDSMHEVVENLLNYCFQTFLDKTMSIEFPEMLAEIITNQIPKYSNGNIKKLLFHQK
Chain of ATP-dependent 6-phosphofructokinase (Trypanosoma brucei brucei) (O15648 whole entry, looked up): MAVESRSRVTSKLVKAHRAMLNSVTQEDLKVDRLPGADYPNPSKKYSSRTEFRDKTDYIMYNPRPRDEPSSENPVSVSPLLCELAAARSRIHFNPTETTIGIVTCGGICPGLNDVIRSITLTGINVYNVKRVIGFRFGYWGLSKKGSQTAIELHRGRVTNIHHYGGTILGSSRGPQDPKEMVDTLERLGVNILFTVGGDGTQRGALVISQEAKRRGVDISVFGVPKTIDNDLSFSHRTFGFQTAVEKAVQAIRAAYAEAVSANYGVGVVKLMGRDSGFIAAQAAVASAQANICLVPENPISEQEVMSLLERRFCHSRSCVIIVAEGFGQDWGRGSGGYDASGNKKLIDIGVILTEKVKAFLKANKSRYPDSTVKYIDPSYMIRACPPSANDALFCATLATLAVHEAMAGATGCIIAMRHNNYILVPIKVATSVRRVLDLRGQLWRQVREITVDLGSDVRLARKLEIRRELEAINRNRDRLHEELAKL
Chain of Cytochrome P450 1A2 (Homo sapiens) (P05177 whole entry, looked up): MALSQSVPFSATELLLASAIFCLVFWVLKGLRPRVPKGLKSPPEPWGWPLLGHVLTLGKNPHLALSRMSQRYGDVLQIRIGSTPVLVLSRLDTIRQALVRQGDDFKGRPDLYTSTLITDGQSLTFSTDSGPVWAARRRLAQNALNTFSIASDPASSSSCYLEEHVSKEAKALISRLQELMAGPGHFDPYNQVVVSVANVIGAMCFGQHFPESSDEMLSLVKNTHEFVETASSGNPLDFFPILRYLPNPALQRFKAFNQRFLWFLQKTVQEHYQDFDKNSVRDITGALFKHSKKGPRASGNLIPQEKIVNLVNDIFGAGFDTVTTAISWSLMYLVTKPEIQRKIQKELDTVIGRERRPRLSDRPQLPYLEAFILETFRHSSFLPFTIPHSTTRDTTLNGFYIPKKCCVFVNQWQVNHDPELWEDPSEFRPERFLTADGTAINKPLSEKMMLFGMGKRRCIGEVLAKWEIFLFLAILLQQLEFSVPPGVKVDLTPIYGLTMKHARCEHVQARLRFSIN

On to `CC(=O)OCC(=O)[C@@]12OC(C)(C)O[C@@H]1C[C@H]1[C@H]3C[C@H](F)C4=CC(=O)C=C[C@@]4(C)[C@]3(F)[C@H](O)C[C@@]12C`, for which the molecule was called inactive in assay [1], in assay [3], in assay [7] and in assay [9]. The activity change, negative = inhibition was -1.01% (inactive) in [2] and -1.78% (inactive) in assay [8]. In addition, the Potency in assay [4] was 0.00175 µM (active); in assay [5], 0.0128 µM (active). Also, the Potency result (in assay [6]; in assay [10]; in assay [11]; in the assay with C2A; with CP191; with CP238) was “inactive” throughout. The Potency result with CP256, in the assay on FAB9, in the assay on JCK and in the assay on SC27B was “inactive” throughout. Further, the figures for the max response in [8] (setting [14]) and in [8] (setting [15]) were -13.1% and -17.4%, respectively. Moreover, the activity, negative = inhibition in [12] (parasite line A) was -6.81% (inactive); in [12] (parasite line B), -12% (inactive).
As to `C[C@@H]1C[C@H](OC(=O)[C@@H](O)c2ccccc2)CC(C)(C)N1C`, the call in assay [1], in assay [3] and in assay [7] was inactive. For the same molecule, the Potency entry in assay [13], in [6] and in [11] was “inactive” each time. For the same molecule, in assay [5], the Potency was > 20.6 µM (inactive). The activity change, negative = inhibition in assay [8] was -2.91% (inactive). Also, the max response in assay [8] (setting [14]) is -2.86%; in [8] (setting [15]), -7.41%.
As for `CC[C@H]1NC(=O)c2cc(S(N)(=O)=O)c(Cl)cc2N1`, the result in assay [1], in [3] and in [9] was inactive. Also, the figures for the activity change, negative = inhibition in assay [2] and in [8] were -14.6% (inactive) and -1.77% (inactive), respectively. The Potency in assay [4] and in [5] was > 20.6 µM (inactive) throughout. The Potency result (in [6]; in assay [10]; in assay [11]; in the assay on C2A; with CP191; in the assay with CP238) was “inactive” in each case. Besides, the Potency entry in the assay on CP256, in the assay on FAB9, in the assay with JCK and with SC27B was “inactive” throughout. Further, the results for the max response in assay [8] (setting [14]) and in assay [8] (setting [15]) were 0.892% and -1.37%, respectively. The activity, negative = inhibition in assay [12] (parasite line A) is -8.58% (inactive); in assay [12] (parasite line B), 18.4% (inactive).
For `COc1ccc(OC)c([C@H](O)CNC(=O)CN)c1`, the call in assay [1], in assay [3], in assay [7] and in [9] was inactive. Also, the activity change, negative = inhibition in [2] is -3.71% (inactive); in assay [8], 0.926% (inactive). For the same molecule, the Potency in assay [4] and in [5] was > 20.6 µM (inactive) throughout. Also, the max response is 0.279% in assay [8] (setting [14]) and -0.25% in [8] (setting [15]). The Potency result (in assay [10]; in assay [11]; in the assay with C2A; with CP191; in the assay with CP238; in the assay on CP256) was “inactive” in each case. Moreover, the Potency result in the assay with FAB9, in the assay on JCK and in the assay with SC27B was “inactive” throughout. In addition, the activity, negative = inhibition in [12] (parasite line A) is -3.94% (inactive); in assay [12] (parasite line B), 1.53% (inactive).
In the case of `C=C1C[C@@]23C[C@]1(O)CC[C@@H]2[C@]12C=C[C@@H](O)[C@](C)(C(=O)O1)[C@H]2[C@H]3C(=O)O`, the call in assay [1], in assay [3] and in [7] was inactive. Further, the figures for the activity change, negative = inhibition in [2] and in assay [8] were -11.2% (inactive) and 1.67% (inactive), respectively. The Potency in assay [4] and in assay [5] was > 20.6 µM (inactive) throughout. The Potency result in assay [6] and in assay [10] was “inactive” each time. The max response turned out to be 0.159% in assay [8] (setting [14]) and 3.63% in assay [8] (setting [15]).

The values are drawn from PubChem BioAssay (NCATS).
